Our source for the growth values is PubChem BioAssay (NCI).

The structures appear in SMILES notation. Compounds without any hit were thinned out: in the full panel of roughly 83,000, 20% have a hit.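 Cells were grown in 96-well plates and exposed to the test compound at a single concentration for 48 hours; results are reported as percent growth, with values below 10 considered active.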 The source made the active and inactive calls.

For this test, the system named is HL-60(TB) leukemia. Description: NCI-60 one-dose screen, 48 h (100 = growth as untreated, 0 = no growth, -100 = all killed). The conditions noted are these: 10 µM unless noted.
Turning to `Cc1ccc(C(C)C)cc1NC(=O)Nc1ccc([N+](=O)[O-])cc1`, the growth is -8.6% (active).

Take `Cc1cn(C(C=O)OC(C=O)CO)c(=O)[nH]c1=O` (configuration not stated): the growth is 103% (inactive).

Consider `COc1cc(Cn2cc(F)c(=O)[nH]c2=O)cc(OC)c1`, for which the growth was 104% [50 µM] (inactive).

For the molecule `S=c1[nH]c(=S)c2c(-c3ccccc3)c(-c3ccccc3)oc2[nH]1`, the growth is 94.9% (inactive).

For `CC[C@@H]1NC(=O)[C@H]([C@H](O)[C@H](C)C/C=C/c2ccc(CN3C(=O)C(C)=C(C)C3=O)cc2)N(C)C(=O)[C@H](C(C)C)N(C)C(=O)[C@H](CC(C)C)N(C)C(=O)[C@H](CC(C)C)N(C)C(=O)[C@@H](C)NC(=O)[C@H](C)NC(=O)[C@H](CC(C)C)N(C)C(=O)[C@H](C(C)C)NC(=O)[C@H](CC(C)C)N(C)C(=O)CN(C)C1=O`, the growth is 81.2% (inactive).

`Cc1cc2ccccc2c[n+]1CC(=O)c1ccc(-c2ccccc2)cc1`: the growth was 22.5% (inactive).

On to `O=C(Cc1ccccc1Nc1c(Cl)cccc1Cl)NN1C(=O)/C(=C/c2ccc(Br)cc2)SC1=S`, for which the growth is 101% (inactive).

Turning to `CC1(C)NCCC[C@]2(C)[C@H]3C=CC4=C5C[C@](C)(CO)CC[C@]5(C)CC[C@@]4(C)[C@]3(C)CC[C@@H]12`, the growth was -52.8% [100 µM] (active).

As to `O=C1/C(=C\c2ccc(F)cc2)CN(C(=O)c2ccc([N+](=O)[O-])cc2)C/C1=C\c1ccc(F)cc1`, the growth was 65.1% (inactive).

On to `Cc1cc(C)c(O)c(C(=O)CC(Br)C(=O)O)c1` (configuration not stated), for which the growth was 79.8% (inactive).

Take `O=C(O)c1cc([N+](=O)[O-])ccc1Oc1ccccc1`: the growth is 88.6% (inactive).

For `Nc1c(C(=O)Nc2cccc3cnccc23)sc2nc3c(cc12)CN(Cc1ccccc1)CC3`, the growth was 101% (inactive).

With `Cc1ccc(O)c(C(=O)c2ccccc2)c1`, the growth was 73.1% (inactive).

Take `COc1cc2c(cc1OC)C1CCN3C(=O)CCC3N1CC2` (configuration not stated): the growth is 126% (inactive).

Consider `NS(=O)(=O)c1cn(-c2ncnc3nc[nH]c23)ccc1=O`, for which the growth was 79.5% (inactive).

Regarding `CC(C)C(=O)OCCOc1ccc(C(C)(C)C)cc1`, the growth was 107% (inactive).

As for `COc1ccc(-c2cc(-c3ccc(Cl)cc3)c(C#N)c(=O)n2CCCCCC(=O)Nc2ccccc2N)cc1`, the growth is -14.5% (active).

In the case of `OCC(O)C(O)C(O)C(/C=N/Nc1ccccc1)=N/Nc1ccccc1` (configuration not stated), the growth was 98.6% (inactive).

With `CC(SC(C)C(=O)N/N=C/c1cccc(Cl)c1)C(=O)N/N=C\c1cccc(Cl)c1` (configuration not stated), the growth was 82.8% (inactive).

`Brc1ccsc1Br`: the growth was 102% (inactive).

Regarding `S=C1CCCCCN1`, the growth is 107% (inactive).

Regarding `COC(=O)[C@]1(C)CC[C@]2(C)CC[C@]3(C)C(=CC(=O)[C@@H]4[C@@]5(C)CCC(=O)NC(C)(C)[C@@H]5CC[C@]43C)[C@@H]2C1`, the growth is 1.31% [100 µM] (active).

`CCO/C=N/S(=O)(=O)c1cc2c(cc1Cl)NC=NS2(=O)=O`: the growth is 112% (inactive).

Consider `COc1cc(-c2cc(-c3nc4cc(Cl)c(Cl)cc4[nH]3)[nH]n2)cc(OC)c1OC`, for which the growth was 14.2% (inactive).

With `COc1ccc(-c2c(N)n[nH]c2-c2cc3c(c(OC)c2OC)OCO3)cc1`, the growth was 63.1% (inactive).

Regarding `Nc1ncnc2c1C(c1ccc([N+](=O)[O-])cc1)c1sc3c(F)cccc3c1O2` (configuration not stated), the growth was 97.2% (inactive).

`NS(=O)(=O)c1ccc(-n2nc(-c3ccc(Cl)cc3)ccc2=O)cc1`: the growth is 83.7% (inactive).

In the case of `CCN(Cc1ccccc1)c1ccc(C=O)cc1`, the growth was 85.2% (inactive).

Regarding `COc1cc(C2C(C#N)=C(N)Oc3cc(O)ccc32)cc(OC)c1OC` (configuration not stated), the growth was -26% (active).

On to `Cc1ccc2nc(-c3ccc(-n4on4-c4ccc(/C=C/c5ccc(-n6on6-c6ccc(-c7nc8ccc(C)cc8s7)cc6)cc5S(=O)(=O)O)c(S(=O)(=O)O)c4)cc3)sc2c1`, for which the growth is 101% (inactive).

`O=C1/C=C/[C@@H](O)[C@@H]2C[C@@H](O)C[C@H]2/C=C/CCC[C@H](CCO)O1`: the growth is 3.3% (active).

As for `C=C1CCC2C3(C)COC(c4ccccc4)OC3CCC2(C)C1/C=C/C1=CCOC1=O` (configuration not stated), the growth was 0.949% (active).

As for `CCCCN(CCCC)c1ccc(C(=NC(C)CCCN(CC)CC)c2ccc(N(C)C)cc2)cc1` (configuration not stated), the growth was -32.1% (active).

Take `C#CCSc1nnnn1-c1ccc(Br)c(C)c1`: the growth was 88.4% (inactive).

As for `C/C(Cc1ccccc1)=N\O`, the growth is 13.8% (inactive).

In the case of `O=C(O)C1CCC(=O)N1C(=O)OCc1ccccc1` (configuration not stated), the growth is 84.1% (inactive).

Regarding `CCN(Cc1ccccc1)c1ccc(SC#N)cc1`, the growth is 20.3% (inactive).
